Experimental data taken from the supplement of paper PMC6555819.

Legend:
Test in all cases: PBM binding z-score (relative to random genomic background probes); higher = stronger binding; sequences stand for … in GC…GCGATTGACAGCGTAGAATGAAGG
[1] = system: FXR:RXRa (NR concentration 270 nM, RXRa partner concentration 90 nM)
How it was run: (§1)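 Scanned fluorescence from custom Agilent 4×180K protein-binding microarrays was regression-normalized. Binding z-scores use random background probes as reference. Ligand-free nuclear receptor dimers were incubated on the arrays for 1 h and detected with antibodies against each partner (one per run).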

[2] = system: LXRa:RXRa (NR concentration 270 nM, RXRa partner concentration 90 nM)
How it was run: as §1

[3] = system: LXRa homodimer (NR concentration 270 nM)
How it was run: as §1

[4] = system: LXRb:RXRa (NR concentration 270 nM, RXRa partner concentration 90 nM)
How it was run: as §1

[5] = system: LXRb homodimer (NR concentration 270 nM)
How it was run: as §1

[6] = system: PPARa:RXRa (NR concentration 270 nM, RXRa partner concentration 90 nM)
How it was run: as §1

[7] = system: PPARg:RXRa (NR concentration 180 nM, RXRa partner concentration 90 nM)
How it was run: as §1

[8] = system: PPARg:RXRa 270nM:90nM, anti-RXR (NR concentration 270 nM, RXRa partner concentration 90 nM)
How it was run: as §1

[9] = system: PPARg:RXRa 30nM:10nM, anti-RXR (NR concentration 30 nM, RXRa partner concentration 10 nM)
How it was run: as §1

[10] = system: PPARg:RXRa 90nM:30nM, anti-RXR (NR concentration 90 nM, RXRa partner concentration 30 nM)
How it was run: as §1

| Sequence | PBM binding z-score [1] | PBM binding z-score [2] | PBM binding z-score [3] | PBM binding z-score [4] | PBM binding z-score [5] | PBM binding z-score [6] | PBM binding z-score [7] | PBM binding z-score [8] | PBM binding z-score [9] | PBM binding z-score [10] |
| --- | --- | --- | --- | --- | --- | --- | --- | --- | --- | --- |
| CAAACTAGGTCACGAAAGGTCAAACTCGAATGAC | 7.61 | 8.32 | 8.55 | 7.66 | 3.3 | 6.75 | 10.5 | 8.69 | 6.95 | 8.93 |
| GCTGCTAGGTGAGGTTGGTCAGCTAACGGGTACG | -0.483 | -0.442 | -0.661 | -0.672 | -0.761 | -0.326 | -0.331 | -0.69 | -1.04 | -0.961 |
| CTCGAAAGGTCGGTGGAGGTGAGTATACGGATAA | 2.34 | 1.77 | -0.129 | 1.41 | -0.0636 | 2.82 | 0.577 | 1.22 | 0.0571 | 0.88 |
| CGAACGAGGGCATGAGTTGATACCAAATGCCGAT | 0.819 | 0.53 | -0.18 | 0.374 | -0.612 | 1.57 | 1.61 | 1.67 | 0.555 | 0.997 |
| TAGCCTAGGTCATTGGGGCAGTATAGTACGCATC | 4.67 | 3.57 | 1.22 | 3.42 | 0.997 | 4.2 | 4.24 | 4.06 | 1.15 | 3.06 |
| GCTGCTACGTCAACTGATGGTCAGCTAAAGCTCG | -0.601 | -0.63 | -0.84 | -0.799 | -1.1 | -0.483 | -0.201 | -0.736 | -0.808 | -0.829 |
| CCTCGGAGGACAGAAGGTCAGACCTGTCCGCTTT | 1.44 | 1.56 | 0.0539 | 1.3 | -0.489 | 1.9 | 0.19 | 0.86 | -0.764 | 0.0778 |
| CCAGACAGGTCAAAGGTAACTCAGTCTGGTACGC | 6.4 | 4.97 | 0.903 | 4.17 | 0.453 | 5.83 | 7.89 | 7.43 | 6.13 | 8.02 |
| GCAGACAGGTGAAACCCAGGTAACTCAGGGTGGC | 0.292 | -0.00475 | -0.738 | -0.364 | -0.909 | 0.818 | 0.657 | -0.0881 | -0.673 | -0.524 |
| GCTCGGAGGACAAGGTCAGAACTTTGTCCGTAGA | 1.86 | 1.64 | -0.253 | 1.31 | -0.462 | 2.22 | 0.592 | 1.57 | 0.0801 | 0.802 |
| ACTAGCAGGCCAAGTTAGGGTCACTCAAACAAAG | 1.87 | 1.73 | -0.142 | 2.55 | -0.86 | 3.36 | 0.753 | 1.38 | -0.00931 | 1.07 |
| CCGAGTAGGTTATGGGGCATTCAAGCAACGGTGA | 0.071 | 0.506 | -0.128 | 0.732 | 0.278 | 2.1 | 3.82 | 4.64 | 2.45 | 4.67 |
| AATCAAAGTTCATCTAGGTAACGTAAGATATGCT | 6.64 | 6.2 | 7.11 | 4.15 | 2.37 | 4.75 | 4.35 | 4.25 | 2.04 | 3.19 |
| ATCGAAAGGTCGAGGTGCGTATAGAGAAAGGGAA | 3.98 | 3.27 | -0.147 | 2.47 | 0.277 | 4.37 | 2.48 | 3.13 | 1.09 | 2.17 |
| CCGACTGGGGCAGAAACGTTACCATACCATCCGG | -0.564 | -0.949 | -0.452 | -0.779 | -0.864 | -1 | 0.724 | -0.373 | -0.314 | -0.369 |
| GCTGCTAGGTCAGGTTGGTCAGCTCACGGGTACG | 1.27 | 0.883 | -0.243 | 0.696 | -0.186 | 1.57 | 0.553 | 0.724 | -0.171 | 0.333 |
| GCTTGTAGATCAAGTTTAAGAAAGACTAAGCTAA | -0.477 | -0.231 | -0.318 | -0.15 | -0.39 | 0.142 | -0.204 | -0.0876 | -0.116 | -0.107 |
| GTACCAAGGTGAATACGTCGTTGATGAGTAGGCG | 0.119 | -0.0604 | -0.411 | -0.17 | -0.867 | 0.781 | 0.854 | 0.362 | 0.117 | 0.456 |
| CCTCGGAGGACAGAAGGTGAGAGCTGTCCGCTTT | 0.177 | 0.159 | -0.939 | -0.679 | -0.923 | -0.0914 | -0.442 | -0.325 | -0.929 | -0.465 |
| CAGCCTAGGTCAGGGGCAGTATAGGAGGAACGTT | 2.14 | 1.38 | -0.331 | 1.27 | -0.805 | 2.38 | 1.3 | 1.75 | 0.184 | 0.954 |
| CCTGCTAGGTCATGGCCAGCTAATCTACAGTATG | 3.55 | 2.55 | 0.0955 | 1.76 | -0.401 | 3.99 | 2.7 | 3 | 0.634 | 2.16 |
| TCATATAGGTAATACAGGTGAGAGTCGGCATCTA | 0.19 | 0.512 | 0.274 | 0.54 | 0.184 | 1.63 | 1.39 | 2.16 | 3.62 | 2.77 |
| GCATATAGGTAATACAAGGTGAACGTCCGATTGT | 0.337 | 1.82 | 0.257 | 0.685 | -0.32 | 1.55 | 1.47 | 1.12 | 0.658 | 0.861 |
| CCTAGTTGGTCAAGGACACACACGCTATAGGTAC | 0.477 | 0.154 | 0.309 | 0.44 | 0.532 | 0.0552 | 1.12 | 0.49 | 0.287 | 0.489 |
